A short description of experiment [1]: antimalarial activity against Dd2 strain (AID 2302;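 active means growth inhibition above 50% at the single 2 µM test dose, taken to imply half-maximal potency below 2 µM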;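 further: 0% = DMSO untreated growth and 100% = chloroquine plus artemisinin killed control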). As to conditions: P. falciparum Dd2 in RBCs, LDH growth readout, 72 h; at 2 µM; hits give high values.
A short description of experiment [2]: human hepatoma cell viability loss – ATP luminescence, cytotoxicity control for P. falciparum antimalarial project, primary screen (AID 2303;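 active means inhibition above 50%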;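 further: 0% = DMSO wells and 100% = digitonin-killed cells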). As to conditions: HepG2 viability, 24-48 h, at 10 µM, hits give high values.
The target in experiment [3] is L-lactate dehydrogenase (Plasmodium falciparum (isolate CDC / Honduras)) (UniProt Q27743). In words: PfLDH activity inhibition – cell lysate, 3D7 strain, counter-screen for P. falciparum growth inhibition project (AID 2304).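 Further: 0% = vehicle and 100% = reference inhibitor.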 As to conditions: P. falciparum 3D7 crude extract, LDH APAD/NBT absorbance; at 2 µM; hits give high values.
L-lactate dehydrogenase (Plasmodium falciparum (isolate CDC / Honduras)), sequence (Q27743 whole entry, looked up): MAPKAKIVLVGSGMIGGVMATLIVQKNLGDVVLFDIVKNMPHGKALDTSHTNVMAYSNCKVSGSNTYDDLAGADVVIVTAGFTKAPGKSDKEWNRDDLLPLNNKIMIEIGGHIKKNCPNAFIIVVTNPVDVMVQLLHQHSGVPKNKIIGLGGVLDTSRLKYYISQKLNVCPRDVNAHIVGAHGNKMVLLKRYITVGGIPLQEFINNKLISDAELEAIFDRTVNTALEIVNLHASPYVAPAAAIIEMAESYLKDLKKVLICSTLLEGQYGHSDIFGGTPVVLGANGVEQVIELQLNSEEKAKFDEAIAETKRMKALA
A short description of experiment [4]: inhibition of 3D7 malaria parasite growth – strain 3D7 (AID 2306).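 Further: 0% = DMSO wells and 100% = chloroquine plus artemisinin control wells.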 As to conditions: P. falciparum 3D7 erythrocytic growth, LDH absorbance, 72 h; at 2 µM; hits give high values.
For experiment [5], the target named is Calcium-dependent protein kinase 1 (Plasmodium falciparum (isolate 3D7)) (UniProt P62344). In words: PfCDPK1 kinase inhibitors, biochemical, TCAMS library (AID 1159585; cut-off not given, nearly all actives have IC50 up to about 0.98 µM;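 further: inhibitors leave more ATP so luminescence rises with inhibition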). The following applies: recombinant PfCDPK1, Kinase-Glo ATP depletion luminescence.
Calcium-dependent protein kinase 1 (Plasmodium falciparum (isolate 3D7)), sequence (P62344 whole entry, looked up): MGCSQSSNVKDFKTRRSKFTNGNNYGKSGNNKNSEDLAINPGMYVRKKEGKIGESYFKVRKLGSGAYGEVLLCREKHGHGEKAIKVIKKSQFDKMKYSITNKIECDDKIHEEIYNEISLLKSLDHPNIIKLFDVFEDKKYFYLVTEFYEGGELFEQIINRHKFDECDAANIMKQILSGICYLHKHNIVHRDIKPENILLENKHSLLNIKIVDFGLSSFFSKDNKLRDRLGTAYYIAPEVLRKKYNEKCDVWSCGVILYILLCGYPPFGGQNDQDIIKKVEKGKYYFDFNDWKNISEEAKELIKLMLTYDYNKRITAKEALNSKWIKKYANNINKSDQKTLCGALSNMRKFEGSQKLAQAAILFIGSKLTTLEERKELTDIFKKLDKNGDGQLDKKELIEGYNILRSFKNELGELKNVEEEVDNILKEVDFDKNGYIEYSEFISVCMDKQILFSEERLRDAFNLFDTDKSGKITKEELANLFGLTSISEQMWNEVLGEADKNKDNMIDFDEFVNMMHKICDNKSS
Experiment [6] deals with Plasmodium falciparum protein kinase 6 (PK6, PF3D7_1337100) (UniProt Q8IDW1). In words: PfPK6 kinase inhibitors, biochemical, TCAMS library (AID 1159586). The following applies: recombinant PfPK6, Kinase-Glo ATP depletion luminescence.
Plasmodium falciparum protein kinase 6 (PK6, PF3D7_1337100), sequence (Q8IDW1 1-305): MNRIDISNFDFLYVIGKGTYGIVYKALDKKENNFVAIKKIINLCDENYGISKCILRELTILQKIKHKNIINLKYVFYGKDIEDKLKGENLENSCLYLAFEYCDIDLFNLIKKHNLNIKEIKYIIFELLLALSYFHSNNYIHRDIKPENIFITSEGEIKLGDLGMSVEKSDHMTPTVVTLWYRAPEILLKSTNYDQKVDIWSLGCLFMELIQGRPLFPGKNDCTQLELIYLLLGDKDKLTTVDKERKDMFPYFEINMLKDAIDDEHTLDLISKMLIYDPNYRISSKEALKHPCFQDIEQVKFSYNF
Experiment [7] deals with Protein kinase 7 (PK7), Plasmodium falciparum 3D7 (PF3D7_0213400) (UniProt Q7YTF7). Put plainly: inhibition of Plasmodium PK7 catalytic activity – biochemical, TCAMS antimalarial set, Kinase-Glo luminescence (AID 1159587). As to conditions: recombinant PfPK7, Kinase-Glo ATP depletion luminescence.
Protein kinase 7 (PK7), Plasmodium falciparum 3D7 (PF3D7_0213400), sequence (Q7YTF7 1-343): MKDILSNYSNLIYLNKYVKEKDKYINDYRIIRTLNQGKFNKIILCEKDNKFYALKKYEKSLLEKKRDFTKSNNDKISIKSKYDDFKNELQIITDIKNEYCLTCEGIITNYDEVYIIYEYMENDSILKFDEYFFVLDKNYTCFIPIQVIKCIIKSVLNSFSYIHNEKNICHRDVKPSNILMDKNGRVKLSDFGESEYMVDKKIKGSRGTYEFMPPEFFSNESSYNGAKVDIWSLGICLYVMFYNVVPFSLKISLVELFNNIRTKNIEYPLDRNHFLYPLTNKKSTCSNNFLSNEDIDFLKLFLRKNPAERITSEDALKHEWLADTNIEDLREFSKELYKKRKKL
Experiment [8] deals with Calcium-dependent protein kinase 4 (Plasmodium falciparum (isolate 3D7)) (UniProt Q8IBS5). Put plainly: PfCDPK4 kinase inhibitors, biochemical, TCAMS library (AID 1159588; cut-off not given, nearly all actives have IC50 up to about 0.91 µM). As to conditions: recombinant PfCDPK4, Kinase-Glo ATP depletion luminescence.
Calcium-dependent protein kinase 4 (Plasmodium falciparum (isolate 3D7)), sequence (Q8IBS5 whole entry, looked up): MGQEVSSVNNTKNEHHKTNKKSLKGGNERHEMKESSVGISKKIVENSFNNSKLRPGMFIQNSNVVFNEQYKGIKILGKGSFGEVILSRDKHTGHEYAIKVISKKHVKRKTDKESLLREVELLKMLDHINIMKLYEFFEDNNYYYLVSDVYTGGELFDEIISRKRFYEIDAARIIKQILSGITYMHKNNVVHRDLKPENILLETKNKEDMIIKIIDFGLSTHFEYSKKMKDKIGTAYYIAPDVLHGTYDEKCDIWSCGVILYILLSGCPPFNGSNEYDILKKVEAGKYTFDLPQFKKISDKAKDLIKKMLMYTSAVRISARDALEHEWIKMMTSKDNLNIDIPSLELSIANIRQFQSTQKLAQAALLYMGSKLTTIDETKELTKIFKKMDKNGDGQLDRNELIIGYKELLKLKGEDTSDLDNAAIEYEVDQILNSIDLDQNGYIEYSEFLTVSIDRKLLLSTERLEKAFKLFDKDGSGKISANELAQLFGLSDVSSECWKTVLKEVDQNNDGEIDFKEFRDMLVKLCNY

The structures appear in SMILES notation. Unmarked numbers belong to inactive results. For some assays here: Measured potencies and affinities stand elsewhere. The source made the active and inactive calls. Unless noted, how the calls were made is not given here.

On to `Brc1cccc(Nc2nccc(Nc3ccc(Oc4ccccc4)cc3)n2)c1`, for which the growth inhibition in experiment [1] is 5%; in experiment [4], 89% (active). The inhibition in experiment [2] was -6%; in experiment [3], -4%. For the same molecule, the outcome in experiment [5], in experiment [6], in experiment [7] and in experiment [8] was inactive.
Consider `Cc1ccc2nc(C)cc(NN=Cc3cccc(F)c3)c2c1`, for which the growth inhibition in experiment [1] and in experiment [4] was 99% (active) each time. Besides, the inhibition in experiment [2] was 6%; in experiment [3] it was -1%. The outcome in experiment [5], in experiment [6], in experiment [7] and in experiment [8] was inactive.
`Cc1nc2ccc3ccc(CNc4ccc(C(=O)N[C@@H](CCC(=O)O)C(=O)N[C@@H](Cc5cccs5)C(=O)O)c(F)c4)cc3c2c(=O)[nH]1`: the growth inhibition in experiment [1] was 96% (active); in experiment [4] it was 97% (active). For the same molecule, the inhibition is 43% in experiment [2] and 4% in experiment [3]. Also, the outcome in experiment [5], in experiment [6], in experiment [7] and in experiment [8] was inactive.
`O=c1c2ccccc2[nH]c2cc(Cl)ccc12`: the growth inhibition in experiment [1] was 86% (active); in experiment [4], 95% (active). The inhibition in experiment [2] was 24%; in experiment [3], 1%. Also, the outcome in experiment [5], in experiment [6], in experiment [7] and in experiment [8] was inactive.
For `Cc1cc(=O)c(C2CCC(c3ccc(Cl)cc3)CC2)c(C)[nH]1` (configuration not stated), the growth inhibition in experiment [1] was 70% (active); in experiment [4], 88% (active). The values for the inhibition in experiment [2] and in experiment [3] were -13% and 0%, respectively. Moreover, the result in experiment [5], in experiment [6], in experiment [7] and in experiment [8] was inactive.
Take `CN1CCN(c2ccnc3ccc(NC(=O)Nc4cccc5ccccc45)cc23)CC1`: the growth inhibition was 96% (active) in experiment [1] and 101% (active) in experiment [4]. Besides, the inhibition is -3% in experiment [2] and 1% in experiment [3]. In addition, the outcome in experiment [5], in experiment [6], in experiment [7] and in experiment [8] was inactive.
In the case of `Cc1ccc2nc(-c3ccccc3Nc3ccnc4cc(-c5nccs5)ccc34)[nH]c2c1`, the growth inhibition in experiment [1] is 100% (active); in experiment [4] it was 101% (active). In addition, the inhibition in experiment [2] is 40%; in experiment [3] it was -5%. Further, the outcome in experiment [5], in experiment [6], in experiment [7] and in experiment [8] was inactive.
On to `O=C(N[C@@H](Cc1cc(F)cc(F)c1)[C@H](O)CNCc1cccc(C(F)(F)F)c1)c1cc(C2CCCC2)cc(N2CCCC2=O)c1`, for which the growth inhibition in experiment [1] is 45%; in experiment [4] it was 95% (active). Also, the figures for the inhibition in experiment [2] and in experiment [3] were 37% and -3%, respectively. The result in experiment [5], in experiment [6], in experiment [7] and in experiment [8] was inactive.
Turning to `COc1ccc(C2CC(=O)C3=C(C2)NC(C)=C(C(=O)OC(C)C)C3c2cccc(O)c2)cc1OC` (configuration not stated), the growth inhibition in experiment [1] is 85% (active); in experiment [4] it was 100% (active). The inhibition in experiment [2] was -2%; in experiment [3], -4%. Moreover, the result in experiment [5], in experiment [6], in experiment [7] and in experiment [8] was inactive.
Consider `CCCCCCOc1ccc(C(=O)NCCCC2CCCN(CCCCCNC(=O)C=Cc3ccc(Cl)c(Cl)c3)C2)cc1` (configuration not stated), for which the growth inhibition was 12% in experiment [1] and 96% (active) in experiment [4]. Further, the inhibition in experiment [2] was 20%; in experiment [3] it was 2%. Besides, the result in experiment [5], in experiment [6], in experiment [7] and in experiment [8] was inactive.
In the case of `C=CCOC(=O)N1CCC(CNCc2cccc(-c3cccc(-c4nc5ccccc5[nH]4)c3)c2)C1` (configuration not stated), the growth inhibition in experiment [1] was 46%; in experiment [4] it was 100% (active). For the same molecule, the inhibition in experiment [2] was 16%; in experiment [3] it was -3%. In addition, the outcome in experiment [5], in experiment [6], in experiment [7] and in experiment [8] was inactive.
Regarding `CCCOc1cc(Cc2cnc(N)nc2N)cc(OC)c1OC`, the growth inhibition was 1% in experiment [1] and 85% (active) in experiment [4]. Also, the inhibition in experiment [2] was 21%; in experiment [3] it was 8%. Further, the outcome in experiment [5], in experiment [6], in experiment [7] and in experiment [8] was inactive.
In the case of `O=C(/C=C/c1ccc(Cl)c(Cl)c1)N1CCC(NCc2ccc3[nH]ccc3c2)CC1`, the growth inhibition in experiment [1] was 1%; in experiment [4], 97% (active). Moreover, the inhibition in experiment [2] is 44%; in experiment [3], -2%. The result in experiment [5], in experiment [6], in experiment [7] and in experiment [8] was inactive.
Take `Cc1ccc2cc(C3NC(=O)c4ccccc4N3)c(Cl)nc2c1` (configuration not stated): the growth inhibition in experiment [1] was 38%; in experiment [4], 91% (active). The inhibition in experiment [2] is -6%; in experiment [3], 1%. The result in experiment [5], in experiment [6], in experiment [7] and in experiment [8] was inactive.
In the case of `N#Cc1ccccc1N1CCN(C2CCC(NC(=O)c3n[nH]c4cc(C(F)(F)F)ccc34)CC2)CC1` (configuration not stated), the growth inhibition was 34% in experiment [1] and 84% (active) in experiment [4]. Also, the inhibition in experiment [2] was 15%; in experiment [3], -4%. Also, the outcome in experiment [5], in experiment [6], in experiment [7] and in experiment [8] was inactive.
In the case of `CCCc1cc(NCc2ccncc2)nc(Nc2ccc(F)cc2)n1`, the figures for the growth inhibition in experiment [1] and in experiment [4] were 6% and 90% (active), respectively. The inhibition in experiment [2] was 9%; in experiment [3] it was -7%. The outcome in experiment [5], in experiment [6], in experiment [7] and in experiment [8] was inactive.
`CN(C)S(=O)(=O)c1ccc(N2CCN(CCC3(c4cccc(F)c4)CCN(C(=O)C(C)(C)C)CC3)CC2)c2nonc12`: the growth inhibition is 85% (active) in experiment [1] and 91% (active) in experiment [4]. Also, the inhibition in experiment [2] was 8%; in experiment [3] it was -1%. The outcome in experiment [5], in experiment [6], in experiment [7] and in experiment [8] was inactive.
Regarding `COc1ccc(NC(=O)Nc2nc(-c3ccc(Cl)c(C)c3)cs2)cc1N1CCN(C)CC1`, the figures for the growth inhibition in experiment [1] and in experiment [4] were 89% (active) and 99% (active), respectively. The inhibition in experiment [2] is 9%; in experiment [3], 0%. Moreover, the result in experiment [5], in experiment [6], in experiment [7] and in experiment [8] was inactive.
On to `O=C(Nc1ccccc1)N(Cc1ccc(-c2cccc(CNCc3ccc4c(c3)OCO4)c2)cc1)C1CCN(Cc2ccccc2)CC1`, for which the growth inhibition in experiment [1] is 65% (active); in experiment [4], 100% (active). Moreover, the values for the inhibition in experiment [2] and in experiment [3] were 29% and -1%, respectively. For the same molecule, the outcome in experiment [5], in experiment [6], in experiment [7] and in experiment [8] was inactive.

Source of the values: PubChem BioAssay.
